Results filed as inconclusive are left out. Calls of active or inactive are those of the source. Unless noted, the call rests on the fitted dose curve; in most records, active means well fitted curve in the direction sought with a large enough effect in the repeat runs; inconclusive means weak or mixed curves; inactive means no such curve, though single readings can be large; an effect the other way counts as inactive or inconclusive.
What was measured:
[1] = qHTS assay to identify small molecule antagonists of the sonic hedgehog signaling (Shh) pathway (AID 1259369; calls by dose curve; further: nearly all actives have a fitted effect of over 45% in size)
How it was run: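 NIH/3T3-derived 3T3Gli1-Luc cells with stably integrated Gli1-Luc reporter were preincubated 4hr at 37 C, then given compounds in DMSO plus Shh conditioned medium and incubated 24hr. Firefly luciferase luminescence read after 30min reagent at room temperature.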

[2] = target: Estrogen receptor beta (Homo sapiens) (UniProt Q92731); experiment: qHTS assay to identify small molecule agonists of the estrogen receptor beta (ER-beta) signaling pathway (AID 1259377; active means well fitted activation curve with a large enough effect in the signal ratio in the repeat runs, not every such curve was filed as active; the % refers to the signal ratio)
How it was run: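 In HEK293T cells bearing a UAS-beta-lactamase reporter under ER-beta control, DMSO-delivered compounds were incubated for 16 hr at 37C. Activity was detected as fluorescence 2 hours after LiveBLAzer B/G FRET substrate addition.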

[3] = target: Estrogen receptor beta (Homo sapiens) (UniProt Q92731); experiment: qHTS assay to identify small molecule antagonists of the estrogen receptor beta (ER-beta) signaling pathway (AID 1259378; active means well fitted inhibition curve with a large enough effect in the signal ratio in the repeat runs, not every such curve was filed as active; the % refers to the signal ratio)
How it was run: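 Antagonist mode: compounds added to beta-lactamase reporter HEK293T ER-beta-UAS cells stimulated with E2 (1nM final), 16 hr at 37C. LiveBLAzer B/G FRET substrate, 2 hours room temperature, fluorescence read-out.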

[4] = qHTS assay to identify small molecule agonists of the androgen receptor (AR) signaling pathway in the presence of an antagonist - cell viability counter screen (AID 1259379); further: series mostly up to about 92 µM; nearly all actives have a fitted effect of over 25% in size
How it was run: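 MDA-kb2 human breast carcinoma cells (stable MMTV-luciferase, AR/GR responsive) were seeded 3,000 cells/well, pre-incubated 5 hr at 37C without CO2, then given 3.0uM nilutamide and compounds at 15 concentrations for 16 hr. Viability was read by CellTiter-Fluor fluorescence.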

[5] = qHTS assay to identify small molecule agonists of the estrogen receptor beta (ER-beta) signaling pathway - cell viability counter screen (AID 1259380); further: nearly all actives have a fitted effect of over 30% in size
How it was run: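 ER-beta-UAS-bla HEK293T cells in medium with 2% charcoal-stripped FBS were preincubated 6 hr at 37C, dosed with compound in DMSO for 16 hr, then after the bla read, CellTiter-Glo was added for 30 min at room temperature; luminescence recorded.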

[6] = target: Androgen receptor (Homo sapiens) (UniProt P10275); experiment: qHTS assay to identify small molecule agonists of the androgen receptor (AR) signaling pathway in the presence of an antagonist (AID 1259381; calls by dose curve; further: nearly all actives have a fitted effect of over 15% in size; further: potency means the concentration at half of the fitted maximal effect)
How it was run: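 MDA-kb2 human breast carcinoma cells carrying an MMTV-luciferase reporter (AR- and GR-responsive) were treated with compounds at 15 concentrations plus 3.0uM final nilutamide for 16hr at 37C without CO2; luminescence was read after ONE-Glo addition.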

[7] = qHTS assay to identify small molecule antagonists of the estrogen receptor beta (ER-beta) signaling pathway - cell viability counter screen (AID 1259382);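 further: HEK293T cells carrying ER-beta-UAS-bla reporter stimulated with estradiol; series mostly up to about 92 µM; nearly all actives have a fitted effect of over 55% in size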
How it was run: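 ER-beta-UAS-bla HEK293T cells (2,000/well, 2% charcoal-stripped FBS) were pre-incubated 6 hr at 37C, then given compound plus 1nM final 17-beta-estradiol for 16 hr. Viability was read in the same wells by CellTiter-Glo luminescence after 30 min at room temperature.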

[8] = target: Estrogen receptor (Homo sapiens) (UniProt P03372); experiment: qHTS assay to identify small molecule agonists of the estrogen receptor alpha (ER-alpha) signaling pathway in the presence of an antagonist (AID 1259383; calls by dose curve; further: top concentration of the series differs between compounds; nearly all actives have a fitted effect of over 15% in size)
How it was run: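 VM7Luc4E2 cells (endogenous full-length ER-alpha, 4×ERE-luciferase) were precultured 5 days in phenol red-free medium with 10% charcoal-stripped FBS, given 10.0nM ICI-182,780 (final), then treated with compounds at 15 concentrations for 22hr at 37C; luminescence read with ONE-Glo.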

[9] = qHTS assay to identify small molecule agonists or antagonists of the thyroid stimulating hormone receptor (TSHR) signaling pathway - wild type cell line counter screen (AID 1259384; calls by dose curve)
How it was run: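 Counter screen in untransfected Hek293: compounds (15-point titration, triplicate) plus phosphodiesterase inhibitor Ro20-1724 added after 18 h plating; 30 min RT. Intracellular cAMP via competitive d2/cryptate immunoassay, 1 h incubation.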

[10] = target: Thyrotropin receptor (Homo sapiens) (UniProt P16473); experiment: qHTS assay to identify small molecule antagonists of the thyroid stimulating hormone receptor (TSHR) signaling pathway (AID 1259385; calls by dose curve; further: nearly all actives have a fitted effect of over 20% in size)
How it was run: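 Antagonist mode: compound-treated TSHR-expressing HEK293 cells were stimulated with 1.5 ng/mL TSH (final) in presence of Ro20-1724 for 30 min at RT. HTRF cAMP detection after 1 h; each compound tested at 15 concentrations, triplicate.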

[11] = qHTS assay to identify small molecule agonists of the estrogen receptor alpha (ER-alpha) signaling pathway in the presence of an antagonist - cell viability counter screen (AID 1259386);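 further: series mostly up to about 92 µM; cells exposed to compounds for 22 h at 37 °C before the viability read; nearly all actives have a fitted effect of over 30% in size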
How it was run: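 VM7Luc4E2 cells (endogenous full-length ER-alpha, 4×ERE-luciferase) were held 5 days in phenol red-free medium with 10% charcoal-stripped FBS, plated, then given 10.0nM ICI-182,780 and compounds at 15 concentrations for 22hr at 37C; viability read by CellTiter-Fluor fluorescence.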

[12] = target: Progesterone receptor (Homo sapiens) (UniProt P06401); experiment: qHTS assay to identify small molecule agonists of the progesterone receptor (PR) signaling pathway (AID 1346784; calls by dose curve; further: nearly all actives have a fitted effect of over 30% in size)
How it was run: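 Using charcoal-stripped serum (2%) to limit endogenous steroids, PR-UAS-bla HEK 293T cells received compounds for 16 hr at 37C after 6 hr plating; beta-lactamase FRET fluorescence was recorded following 2 hr substrate loading at room temperature.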

[13] = target: Progesterone receptor (Homo sapiens) (UniProt P06401); experiment: qHTS assay to identify small molecule antagonists of the progesterone receptor (PR) signaling pathway (AID 1346795; active means well fitted inhibition curve with a large enough effect in the signal ratio in the repeat runs, not every such curve was filed as active; the % refers to the signal ratio)
How it was run: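 Inhibition of R5020-induced (1 nM final) beta-lactamase reporter signal in PR-UAS-bla HEK293T cells was scored by FRET fluorescence after overnight (16 hr) compound treatment.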

[14] = qHTS assay to identify small molecule antagonists of the progesterone receptor (PR) signaling pathway - cell viability counter screen (AID 1346798); further: series mostly up to about 92 µM; nearly all actives have a fitted effect of over 50% in size
How it was run: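 ATP content as viability readout: CellTiter-Glo luminescence, 30 min room temperature, in PR-UAS-bla HEK293T cells after 16 hr compound/R5020 treatment at 37C and 5% CO2.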

[15] = qHTS assay to identify small molecule agonists of the progesterone receptor (PR) signaling pathway - cell viability counter screen (AID 1346799; calls by dose curve; further: nearly all actives have a fitted effect of over 45% in size)
How it was run: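 Cytotoxicity in PR-bla HEK293T cells: 16 h compound, 37C; CellTiter-Glo added post-FRET read; luminescence after 30 min RT.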

[16] = qHTS assay to identify small molecule agonists of the TGF-beta/Smad signaling pathway - cell viability counter screen (AID 1346829); further: top concentration of the series differs between compounds; nearly all actives have a fitted effect of over 45% in size
How it was run: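 CellTiter-Glo luminescence readout; SBE-bla HEK 293T cells, overnight plating, compound 5 hr at 37 C/5% CO2, then bla substrate 2 hr RT, then CellTiter-Glo 30 min RT.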

[17] = qHTS assay to identify small molecule agonists of the TGF-beta/Smad signaling pathway (AID 1346859; active means well fitted activation curve with a large enough effect in the signal ratio in the repeat runs, not every such curve was filed as active; the % refers to the signal ratio; further: series mostly up to about 77 µM)
How it was run: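 Stable Smad binding element-beta-lactamase HEK 293T cells; 5 hr compound exposure at 37 C under 5% CO2; 2 hr room-temperature substrate step; fluorescence excited at 405 nm, collected at 460 nm and 530 nm.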

[18] = target: Thyrotropin-releasing hormone receptor (Homo sapiens) (UniProt P34981); experiment: qHTS assay to identify small molecule antagonists of the thyrotropin-releasing hormone receptor (TRHR) signaling pathway (AID 1346877; active means well fitted inhibition curve with a large enough effect in the repeat runs, not every such curve was filed as active; further: series mostly up to about 51 µM)
How it was run: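 TRHR-expressing HEK293 cells were seeded, cultured 18 h at 37 °C, then loaded with calcium dye for 2 h. Compounds were pre-incubated 5 min at room temperature before 1 nM TRH (final) was added, and kinetic fluorescence was recorded for 3 min.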

[19] = target: Thyrotropin-releasing hormone receptor (Homo sapiens) (UniProt P34981); experiment: qHTS assay to identify small molecule agonists of the thyrotropin-releasing hormone receptor (TRHR) signaling pathway (AID 1346891; calls by dose curve; further: series mostly up to about 58 µM)
How it was run: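 In 1536-format, 1500 TRHR-Hek293 cells per well grew 18 h, took up calcium dye for 2 h at 37 °C, received compound, and were read kinetically; 15-point titrations, triplicates.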

[20] = qHTS assay to identify small molecule antagonists of the TGF-beta/Smad signaling pathway - cell viability counter screen (AID 1346824); further: nearly all actives have a fitted effect of over 50% in size
How it was run: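 Cytotoxicity counter-screen run in the same wells as the beta-lactamase Smad reporter read: CellTiter-Glo luminescence after 30 min at room temperature. HEK 293T SBE-bla cells had 5 hr compound exposure at 37 C with TGF-beta1 (0.25 ng/mL stock).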

Measured: Potency

Chain of Thyrotropin-releasing hormone receptor (Homo sapiens) (P34981 whole entry, looked up): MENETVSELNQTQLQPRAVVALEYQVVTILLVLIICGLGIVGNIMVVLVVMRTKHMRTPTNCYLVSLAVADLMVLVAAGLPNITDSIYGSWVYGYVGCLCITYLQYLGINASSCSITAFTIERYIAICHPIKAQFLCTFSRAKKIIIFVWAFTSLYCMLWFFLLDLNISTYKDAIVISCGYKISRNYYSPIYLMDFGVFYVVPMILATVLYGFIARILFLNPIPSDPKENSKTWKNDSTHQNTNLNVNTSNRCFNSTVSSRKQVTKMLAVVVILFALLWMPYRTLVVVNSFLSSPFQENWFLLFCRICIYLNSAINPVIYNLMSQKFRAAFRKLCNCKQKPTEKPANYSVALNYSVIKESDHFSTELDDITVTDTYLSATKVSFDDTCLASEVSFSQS
Chain of Androgen receptor (Homo sapiens) (P10275 whole entry, looked up): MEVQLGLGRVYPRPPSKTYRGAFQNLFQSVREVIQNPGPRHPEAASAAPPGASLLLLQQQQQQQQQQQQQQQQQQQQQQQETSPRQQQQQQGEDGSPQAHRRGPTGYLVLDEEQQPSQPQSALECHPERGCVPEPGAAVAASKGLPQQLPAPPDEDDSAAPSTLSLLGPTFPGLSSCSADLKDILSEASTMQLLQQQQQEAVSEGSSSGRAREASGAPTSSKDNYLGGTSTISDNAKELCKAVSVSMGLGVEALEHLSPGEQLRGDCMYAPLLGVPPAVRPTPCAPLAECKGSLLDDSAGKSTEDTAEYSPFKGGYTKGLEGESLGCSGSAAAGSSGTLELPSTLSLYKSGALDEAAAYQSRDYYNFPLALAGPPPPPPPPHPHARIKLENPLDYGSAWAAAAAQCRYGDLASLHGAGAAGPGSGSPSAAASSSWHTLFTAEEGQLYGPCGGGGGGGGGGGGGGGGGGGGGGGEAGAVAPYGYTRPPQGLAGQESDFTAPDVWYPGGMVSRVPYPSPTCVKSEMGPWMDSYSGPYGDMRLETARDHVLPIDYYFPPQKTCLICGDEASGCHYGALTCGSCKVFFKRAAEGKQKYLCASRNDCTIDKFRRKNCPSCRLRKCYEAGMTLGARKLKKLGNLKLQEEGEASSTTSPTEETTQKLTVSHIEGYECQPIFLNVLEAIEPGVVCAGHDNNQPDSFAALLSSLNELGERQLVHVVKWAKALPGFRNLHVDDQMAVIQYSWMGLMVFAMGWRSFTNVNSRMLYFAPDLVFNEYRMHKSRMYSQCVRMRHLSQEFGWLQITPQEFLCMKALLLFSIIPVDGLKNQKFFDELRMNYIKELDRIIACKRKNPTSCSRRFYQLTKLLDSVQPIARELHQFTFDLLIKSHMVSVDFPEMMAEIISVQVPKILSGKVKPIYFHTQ
Chain of Estrogen receptor (Homo sapiens) (P03372 whole entry, looked up): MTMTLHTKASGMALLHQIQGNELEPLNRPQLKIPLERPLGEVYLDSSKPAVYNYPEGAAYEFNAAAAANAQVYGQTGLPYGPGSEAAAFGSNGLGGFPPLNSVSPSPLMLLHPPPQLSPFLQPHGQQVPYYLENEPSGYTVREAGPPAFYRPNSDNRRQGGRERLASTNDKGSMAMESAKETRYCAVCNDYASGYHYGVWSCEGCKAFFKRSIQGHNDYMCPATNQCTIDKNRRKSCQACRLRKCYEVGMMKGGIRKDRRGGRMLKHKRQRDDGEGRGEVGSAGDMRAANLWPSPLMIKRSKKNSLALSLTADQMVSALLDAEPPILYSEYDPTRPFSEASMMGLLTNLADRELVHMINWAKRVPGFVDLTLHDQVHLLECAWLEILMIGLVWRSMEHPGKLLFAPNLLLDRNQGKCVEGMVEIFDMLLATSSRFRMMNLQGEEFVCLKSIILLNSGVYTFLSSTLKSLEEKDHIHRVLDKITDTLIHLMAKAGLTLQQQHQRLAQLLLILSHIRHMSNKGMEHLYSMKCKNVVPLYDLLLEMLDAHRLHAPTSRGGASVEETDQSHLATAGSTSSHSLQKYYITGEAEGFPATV
Chain of Progesterone receptor (Homo sapiens) (P06401 whole entry, looked up): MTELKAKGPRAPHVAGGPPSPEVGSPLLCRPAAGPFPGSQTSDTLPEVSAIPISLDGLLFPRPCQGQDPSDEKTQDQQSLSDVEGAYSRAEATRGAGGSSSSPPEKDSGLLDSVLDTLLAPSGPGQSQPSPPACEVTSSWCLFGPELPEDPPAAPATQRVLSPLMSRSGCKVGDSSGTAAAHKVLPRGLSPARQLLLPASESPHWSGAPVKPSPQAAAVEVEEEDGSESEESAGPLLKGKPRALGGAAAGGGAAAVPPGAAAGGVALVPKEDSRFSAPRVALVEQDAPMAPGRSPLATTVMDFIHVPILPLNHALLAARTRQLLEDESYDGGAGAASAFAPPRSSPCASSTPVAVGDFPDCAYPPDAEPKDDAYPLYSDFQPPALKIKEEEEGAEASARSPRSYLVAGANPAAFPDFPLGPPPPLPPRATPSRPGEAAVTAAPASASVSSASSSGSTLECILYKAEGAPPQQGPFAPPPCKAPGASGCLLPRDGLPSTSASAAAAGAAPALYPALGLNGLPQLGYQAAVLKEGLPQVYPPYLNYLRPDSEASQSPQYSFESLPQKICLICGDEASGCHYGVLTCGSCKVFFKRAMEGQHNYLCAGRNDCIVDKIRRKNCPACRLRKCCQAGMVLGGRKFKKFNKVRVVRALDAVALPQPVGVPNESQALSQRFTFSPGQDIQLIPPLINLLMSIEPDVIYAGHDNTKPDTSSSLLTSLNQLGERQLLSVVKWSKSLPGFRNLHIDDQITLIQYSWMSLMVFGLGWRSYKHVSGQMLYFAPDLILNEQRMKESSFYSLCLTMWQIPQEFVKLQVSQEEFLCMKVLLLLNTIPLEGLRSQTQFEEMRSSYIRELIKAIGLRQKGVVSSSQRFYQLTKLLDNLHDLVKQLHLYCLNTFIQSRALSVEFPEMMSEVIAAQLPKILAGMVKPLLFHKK
Chain of Estrogen receptor beta (Homo sapiens) (Q92731 whole entry, looked up): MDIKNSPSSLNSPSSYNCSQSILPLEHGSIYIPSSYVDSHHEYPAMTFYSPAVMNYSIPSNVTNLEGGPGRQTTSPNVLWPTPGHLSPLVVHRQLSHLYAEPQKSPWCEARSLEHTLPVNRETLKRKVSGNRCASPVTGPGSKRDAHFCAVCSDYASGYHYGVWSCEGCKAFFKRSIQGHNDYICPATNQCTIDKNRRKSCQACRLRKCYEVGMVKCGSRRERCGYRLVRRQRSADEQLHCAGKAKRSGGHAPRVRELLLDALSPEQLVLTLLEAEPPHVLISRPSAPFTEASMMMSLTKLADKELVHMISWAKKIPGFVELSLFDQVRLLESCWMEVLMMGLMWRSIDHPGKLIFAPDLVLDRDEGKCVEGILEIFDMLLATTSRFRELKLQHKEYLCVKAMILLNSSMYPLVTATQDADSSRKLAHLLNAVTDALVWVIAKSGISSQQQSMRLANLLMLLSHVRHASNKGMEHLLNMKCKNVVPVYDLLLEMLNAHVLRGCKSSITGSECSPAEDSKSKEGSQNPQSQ
Chain of Thyrotropin receptor (Homo sapiens) (P16473 whole entry, looked up): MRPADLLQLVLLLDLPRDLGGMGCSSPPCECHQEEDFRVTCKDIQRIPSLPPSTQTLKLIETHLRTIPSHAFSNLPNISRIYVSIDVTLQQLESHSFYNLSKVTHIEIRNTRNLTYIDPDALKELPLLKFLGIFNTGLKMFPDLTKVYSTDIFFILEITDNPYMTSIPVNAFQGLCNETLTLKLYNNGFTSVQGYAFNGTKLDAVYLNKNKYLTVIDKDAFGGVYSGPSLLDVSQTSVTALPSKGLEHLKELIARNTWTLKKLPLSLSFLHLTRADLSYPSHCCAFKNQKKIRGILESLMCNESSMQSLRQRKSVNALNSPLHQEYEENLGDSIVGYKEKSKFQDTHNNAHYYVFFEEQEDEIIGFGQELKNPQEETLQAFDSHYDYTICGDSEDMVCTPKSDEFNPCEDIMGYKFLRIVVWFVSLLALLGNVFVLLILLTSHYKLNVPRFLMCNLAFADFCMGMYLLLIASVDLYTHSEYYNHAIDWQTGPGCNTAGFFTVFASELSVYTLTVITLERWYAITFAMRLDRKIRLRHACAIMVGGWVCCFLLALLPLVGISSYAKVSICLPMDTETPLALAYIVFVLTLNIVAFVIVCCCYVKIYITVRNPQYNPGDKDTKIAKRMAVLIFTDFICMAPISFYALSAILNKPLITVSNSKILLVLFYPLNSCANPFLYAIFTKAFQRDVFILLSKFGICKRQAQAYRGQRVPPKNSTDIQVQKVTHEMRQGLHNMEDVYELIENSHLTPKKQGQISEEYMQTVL

CC(=O)Nc1ccc(S(N)(=O)=O)cc1
not listed: [20]
inactive: all other assays above

C1CN(CCOCCN2CCOCC2)CCO1
not listed: [6] | [18] | [19]
inactive: all other assays above

C[C@H](NC(CCc1ccccc1)C(=O)O)C(=O)N1CCC[C@H]1C(=O)O (stereo partly specified)
not listed: [6]
inactive: all other assays above

O=C(O)COc1nn(Cc2ccccc2)c2ccccc12
active: [6] 33.5 µM
not listed: [17]
inactive: all other assays above

OC1CCCCC1c1ccccc1 (stereo unspecified)
not listed: [14]
inactive: all other assays above

Cc1cc2c(cc1S(N)(=O)=O)S(=O)(=O)CCC2
not listed: [6] | [14]
inactive: all other assays above

COC(=O)CC(C)=O
not listed: [6] | [8] | [14] | [15]
inactive: all other assays above

CCS(=O)(=O)c1ccc(OC)c(C(=O)OC)c1
not listed: [6] | [9] | [10] | [12] | [13] | [14]
inactive: all other assays above

CO/N=C(/C(=O)N[C@@H]1C(=O)N2C(C(=O)OCOC(=O)C(C)(C)C)=C(C)CS[C@H]12)c1csc(N)n1
not listed: [6] | [8] | [14] | [16] | [18] | [19]
inactive: all other assays above

C=CCOCC(CC)(CO)COCC=C
not listed: [6] | [8]
inactive: all other assays above

CCOC(=O)c1ccc(C)cc1
not listed: [6] | [9] | [10]
inactive: all other assays above

CCN1CCC[C@H]1CNC(=O)c1cc(S(N)(=O)=O)ccc1OC
not listed: [6] | [8] | [15]
inactive: all other assays above

Oc1ccc(C2CNCCc3c2cc(O)c(O)c3Cl)cc1 (stereo unspecified)
not listed: [6] | [8] | [14] | [18] | [19]
inactive: all other assays above

N=c1nc(N2CCCCC2)cc(N)n1O
not listed: [6] | [14] | [15]
inactive: all other assays above

CCCCCCCCCCCCCCCCC
not listed: [6] | [15]
inactive: all other assays above

O=C1NC(=O)[C@@]2(CCOc3ccc(F)cc32)N1
not listed: [6] | [15] | [18] | [19]
inactive: all other assays above

c1ccc([C@H]2CN3CCSC3=N2)cc1
not listed: [6] | [15] | [16]
inactive: all other assays above

CCCCOCCOCCOCCCC
not listed: [6] | [8]
inactive: all other assays above

C=C1CC[C@H]2C[C@@H]1C2(C)C
not listed: [6] | [13]
inactive: all other assays above

CCC=O
not listed: [6] | [8] | [15] | [18] | [19]
inactive: all other assays above

CC(C)(C)c1nnc(NS(=O)(=O)c2ccccc2)s1
not listed: [6] | [15]
inactive: all other assays above

CCCCC(CC)COC(=O)c1ccccc1O (stereo unspecified)
not listed: [6] | [10]
inactive: all other assays above

CCOC(=O)[C@H](CCc1ccccc1)N[C@@H](C)C(=O)N1[C@H](C(=O)O)C[C@@H]2CCC[C@@H]21
not listed: [6] | [14]
inactive: all other assays above

CC(C)=CCCC(C)CC(=O)O (stereo unspecified)
not listed: [6] | [8] | [14]
inactive: all other assays above

Cc1c(NC(C)C)c(=O)n(-c2ccccc2)n1C
not listed: [6] | [13] | [16]
inactive: all other assays above

Nc1ccccc1S(=O)(=O)O
not listed: [6] | [8] | [18] | [19]
inactive: all other assays above

COCCc1ccc(OCC(O)CNC(C)C)cc1 (stereo unspecified)
not listed: [6] | [8] | [14] | [18] | [19]
inactive: all other assays above

CC(=O)CC(C)(C)C1CCCCC1
not listed: [6] | [9] | [10] | [12] | [13]
inactive: all other assays above

NC(=O)c1ccc(N)cc1
not listed: [6] | [15] | [18] | [19]
inactive: all other assays above

CCC(C)C1CCCCC1=O (stereo unspecified)
not listed: [6] | [12] | [13] | [15] | [16]
inactive: all other assays above

O=[N+]([O-])c1ccc(F)cc1F
not listed: [6] | [9] | [10] | [18] | [19]
inactive: all other assays above
